Several values for one entry are separate records, joined by “and”; a condition that tells them apart may be missing. Equal entries are not always repeated. Inconclusive results are not listed. A call without a number means that no potency is given here. Activity calls are given as the source filed them. The call rests on the fitted dose curve.
assay: Cytotoxicity counterscreen for inhibitors of SARS-CoV-2 cell entry (AID 1645845); details: cell viability (SARS-CoV-2 entry assay cells); series mostly up to 57.1 µM; further: nearly all actives have a fitted effect of over 50% in size
In short: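 Expi293F/hACE2 cells seeded overnight; cpd pin-transferred in DMSO, 1 h preincubation, + media, 48 h 37 C 5% CO2; ATPLite 1step luminescence; normalized to cells and no cells.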

Row | SMILES | Potency | outcome
1 | CN1CCCN(C(c2ccccc2)c2ccc(Cl)cc2)CC1 (stereo unspecified) | inactive | 
2 | COc1cc([C@H]2Oc3cc([C@H]4Oc5cc(O)cc(O)c5C(=O)[C@@H]4O)ccc3O[C@@H]2CO)ccc1O | inactive | 
3 | Cc1cc(C(C)(C)C)c(O)c(C)c1CC1=NCCN1 | inactive | 
4 | NCCNC(=O)c1ccc(Cl)cn1 | inactive | 
5 | CO[C@@H]1[C@@H](O[C@@H]2O[C@H](C)[C@@H](O[C@H]3C[C@@](C)(O)[C@@H](O)[C@H](C)O3)[C@H](N(C)C)[C@H]2O)[C@@H](CC=O)C[C@@H](C)[C@@H](O[C@@H]2CC[C@H](N(C)C)[C@@H](C)O2)/C=C/C=C/C[C@@H](C)OC(=O)C[C@H]1OC(C)=O | inactive | 
6 | C(=C\c1ccccc1)/CN1CCN(C(c2ccccc2)c2ccccc2)CC1 | inactive | 
7 | CC(C)(C)c1ccc(C(O)CCCN2CCC(C(O)(c3ccccc3)c3ccccc3)CC2)cc1 (stereo unspecified) | inactive | 
8 | CC[C@H](c1ccc(O)cc1)[C@@H](CC)c1ccc(O)cc1 | inactive | 
9 | Cc1ccc(Cl)c(OCC(O)CNC(C)(C)C)c1 (stereo unspecified) | inactive | 
10 | O=C(Nc1ccc(S(=O)(=O)N2CCOCC2)cc1)c1cc(Cl)ccc1NS(=O)(=O)c1ccc(Cl)s1 | inactive | 
11 | OC1C(O)C(O)C(O)C(O)C1O (stereo unspecified) | inactive | 
12 | O=C(O)c1ccccc1Nc1cc(Cl)ccc1C(=O)O | inactive | 
13 | CCN(CC)CCOc1ccccc1C(=O)CCc1ccccc1 | inactive | 
14 | C#CCN(C)Cc1ccccc1 | inactive | 
15 | CCCCN(CCCC)CCC(O)c1cc2c(Cl)cc(Cl)cc2c2cc(C(F)(F)F)ccc12 (stereo unspecified) | inactive | 
16 | N#Cc1cc(NC(=O)C(=O)O)c(Cl)c(NC(=O)C(=O)O)c1 | inactive | 
17 | CCCCN1CCCC[C@H]1C(=O)Nc1c(C)cccc1C | inactive | 
18 | C#C[C@]1(OC(C)=O)CC[C@H]2[C@@H]3CCC4=C[C@@H](OC(C)=O)CC[C@@H]4[C@H]3CC[C@@]21C | inactive | 
19 | COc1cc(OC)cc(OC)c1 | inactive | 

Row | SMILES | Potency | outcome
20 | COc1ccccc1N1CCN(CCCNc2cc(=O)n(C)c(=O)n2C)CC1 | inactive | 
21 | CCC(=O)c1ccc2c(c1)N(CCCN(C)C)c1ccccc1S2 | inactive | 
22 | NC1=NCC2c3ccccc3Cc3ccccc3N12 (stereo unspecified) | inactive | 
23 | Cc1ccc2c(Cl)cc(Cl)c(O)c2n1 | inactive | 
24 | c1ccc(CC2=NCCN2)cc1 | inactive | 
25 | CCOC(CN1CCN(CC(C)C(=O)c2ccccc2)CC1)c1ccccc1 (stereo unspecified) | inactive | 
26 | CNC1CCCN(c2c(F)cc3c(=O)c(C(=O)O)cn(C4CC4)c3c2OC)C1 (stereo unspecified) | inactive | 
27 | COC(=O)C1=C(C)NC(C)=C(C(=O)OCCN2CCN(C(c3ccccc3)c3ccccc3)CC2)C1c1cccc([N+](=O)[O-])c1 (stereo unspecified) | inactive | 
28 | CC(C)=CCOc1ccc(/C=C/C(=O)c2ccc(OCC=C(C)C)cc2OCC(=O)O)cc1 | inactive | 
29 | Clc1ccc2c(c1)CCc1cccnc1C2=C1CCNCC1 | inactive | 
30 | CCCCCCc1ccc(O)cc1O | inactive | 
31 | CN(Cc1cc(Br)cc(Br)c1N)C1CCCCC1 | inactive | 
32 | Nc1c(NC/C=C\COc2cc(CN3CCCCC3)ccn2)c(=O)c1=O | inactive | 
33 | Oc1ccc(O)cc1 | inactive | 
34 | O=c1[nH]c(=O)c2[nH]c(=O)[nH]c2[nH]1 |  | inactive [at 11.3 µM]
35 | COc1ccc2[nH]c(S(=O)Cc3ncc(C)c(OC)c3C)nc2n1 (stereo unspecified) | inactive | 
36 | Cc1ccc(Nc2c(F)cccc2Cl)c(CC(=O)O)c1 | inactive | 
37 | CN1CCCC(n2nc(Cc3ccc(Cl)cc3)c3ccccc3c2=O)CC1 (stereo unspecified) | inactive | 
38 | CCN(CC)CC(=O)Nc1c(C)cccc1C(=O)OC | inactive | 

assay: Primary qHTS to identify inhibitors of SARS-CoV-2 cell entry (AID 1645846); details: SARS-CoV-2 pseudovirus cell entry assay, luminescence; activity change, negative = inhibition: at 57.1 µM (top of the series) unless noted; series mostly up to 57.1 µM; further: nearly all actives have a fitted effect of over 45% in size
In short: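 Entry measured by luciferase signal 48 h after adding SARS-CoV-2-S pseudotyped MLV particles to HEK293-ACE2 cells preincubated 1 h with compounds. Normalisation: bald particles and spike particles.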

Row | SMILES | Potency | activity change, negative = inhibition
39 | C#CCN(C)Cc1ccccc1 | inactive | 
40 | N#Cc1cc(NC(=O)C(=O)O)c(Cl)c(NC(=O)C(=O)O)c1 |  | 1.2%
41 | COc1ccccc1N1CCN(CCCNc2cc(=O)n(C)c(=O)n2C)CC1 |  | -0.464%
42 | Cc1ccc2c(Cl)cc(Cl)c(O)c2n1 | inactive | 
43 | c1ccc(CC2=NCCN2)cc1 | inactive | 
44 | CNC1CCCN(c2c(F)cc3c(=O)c(C(=O)O)cn(C4CC4)c3c2OC)C1 (stereo unspecified) |  | -27.9% and -16.1%
45 | CCCCCCc1ccc(O)cc1O |  | -11.8%
46 | Cc1ccc(Nc2c(F)cccc2Cl)c(CC(=O)O)c1 | inactive | 

— PubChem BioAssay (NCATS)
